Assay results: PubChem BioAssay
Active and inactive are the calls of the source. Unless noted, the rule behind the calls is not given here.

What was measured:
[1] = liver-stage malaria parasite load reduction – cell-based, known kinase inhibitor set, luminescence, hepatoma host viability (AID 624392); details: Plasmodium liver stage in hepatoma cells, luciferase luminescence, concentration not given here; liver cell % of control: measured here: host liver cell viability; parasite % of control: stronger effect = lower value;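 note: infected cells incubated roughly two days before readout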
[2] = altered dexamethasone sensitivity, NF-kB reporter, cell-based, luciferase, IL-1B stimulus (AID 624486); details: IL-1B + dexamethasone, luminescence; percent of negative control (+Dex): actives lie on both sides, concentration not given here; z-score: measured here: IL-1B alone, no Dex;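 for percent of negative control (+Dex): 100% = mean signal of vehicle control wells on the plate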
[3] = target: Cellular tumor antigen p53 (Homo sapiens) (UniProt P04637); assay: GFP-p53 level modulators in HPV16+ cells – imaging, known kinase inhibitor set, EGFP/DsRed ratio (AID 1053116); details: GFP-p53 stability, stronger effect = higher value; EGFP object count: measured here: GFP-p53 positive objects count;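 note: cells exposed to compounds for 24 h at 37 °C before reading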
[4] = inducers of IRF3 signaling, differentiated THP-1 – cell-based, PMA-stimulated THP-1, luminescence (AID 1053176); details: PMA-differentiated THP-1, IRF3 reporter luminescence; stronger effect = higher value
[5] = C. elegans survival during P. aeruginosa infection – whole organism (AID 651566);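 note: tested at 14 µM; sign flipped so higher z means a lower ratio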; details: C. elegans killed by P. aeruginosa, survival ratio
[6] = pro-inflammatory signaling induction in mouse macrophages – cell-based, murine, luminescence (AID 652131); details: murine macrophage pro-inflammatory reporter, stronger effect = higher value
[7] = MELAS cybrid and Rieske KO viability enhancers – cell-based, MELAS cybrids, Rieske KO mouse fibroblasts, CellTiter-Glo, primary screen (AID 1508586;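 active = mean z-score across replicates of 1.96 or higher in either the MELAS or the Rieske mutant cell line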;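 note: z relative to plate mean and SD of compound and empty wells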); details: low glucose
[8] = MELAS cybrid survival, CellTiter-Glo 48 h, stronger effect = higher value
[9] = Rieske KO mouse fibroblast survival, CellTiter-Glo 72 h

Chain of Cellular tumor antigen p53 (Homo sapiens) (P04637 whole entry, looked up): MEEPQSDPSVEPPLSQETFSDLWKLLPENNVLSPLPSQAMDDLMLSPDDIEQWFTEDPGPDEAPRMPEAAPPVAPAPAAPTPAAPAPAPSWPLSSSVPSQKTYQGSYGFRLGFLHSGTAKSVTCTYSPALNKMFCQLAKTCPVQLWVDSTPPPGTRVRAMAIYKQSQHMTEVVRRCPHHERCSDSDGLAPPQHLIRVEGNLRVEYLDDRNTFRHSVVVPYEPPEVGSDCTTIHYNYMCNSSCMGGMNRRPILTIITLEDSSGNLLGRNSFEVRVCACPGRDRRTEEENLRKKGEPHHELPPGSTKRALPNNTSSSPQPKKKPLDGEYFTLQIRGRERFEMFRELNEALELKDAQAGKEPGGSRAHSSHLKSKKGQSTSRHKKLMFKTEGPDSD

Compound | liver cell % of control [1] [%] | parasite % of control [1] | percent of negative control (+Dex) [2] | z-score [2] | EGFP object count [3] | EGFP/DsRed ratio [3] | fraction signal [4] | z-score [5] | z-score [6] | z-score [7, 8] | z-score [7, 9]
N=C1N=C(N)C(=Cc2ccc3ncccc3c2)S1 | 121 | 61.8% (inactive) | 98.5% (inactive) | 1.46 | 3.5 | 0.171 (inactive) | 0.006 (inactive) |  |  |  | 
Nc1[nH]nc2nc(-c3cccs3)cc(C(F)(F)F)c12 | 104 | 41.7% (inactive) | 73% (active) | -2.23 | 4 | 0.138 (inactive) | -0.0165 (inactive) |  |  |  | 
Fc1ccc(-c2ncn(C3CCNCC3)c2-c2ccnc(Oc3ccc(Cl)cc3)n2)cc1 | 79.3 | 63.5% (inactive) | 103% (inactive) | 0.58 |  |  | -0.006 (inactive) | 0.16 (inactive) | -0.186 (inactive) | 0.00888 (inactive) | -0.374
CSc1c(C2=C(c3cn(C)c4ccccc34)C(=O)NC2=O)c2ccccc2n1C | 96.3 | 78.1% (inactive) | 110% (inactive) | 0.45 | 21 | 0.217 (inactive) | 0.0015 (inactive) |  |  |  | 
COc1cccc(C(=O)c2sc(Nc3ccc(N4CCN(C(C)C)CC4)cc3)nc2N)c1 | 86.7 | 389% (inactive) | 112% (inactive) | 1.07 | 2.5 | 0.139 (inactive) | -0.02 (inactive) |  |  |  | 
O=S1CCN(Cc2ccc(-c3ccc4ncnc(Nc5ccc(OCc6cccc(F)c6)c(Cl)c5)c4c3)o2)CC1 | 103 | 99.6% (inactive) | 74.5% (inactive) | -1.72 |  |  | -0.007 (inactive) | -0.375 (inactive) | 13.5 (active) | 0.445 (inactive) | -0.225
O=C1NC(=NC2CC2c2ccccc2)SC1=Cc1ccc2ncccc2c1 (centres undefined) | 193 | 10.6% (inactive) | 64% (active) | -4.3 | 3 | 0.221 (inactive) | -0.0115 (inactive) |  |  |  | 
COc1cccc(C2=C(c3cn(C)c4cc(C)ccc34)C(=O)NC2=O)c1 | 112 | 29% (inactive) | 98.5% (inactive) | -1.5 | 24 | 0.336 (inactive) | -0.005 (inactive) |  |  |  | 
Fc1ccc(-c2ncn(C3CCNCC3)c2-c2ccnc(Oc3cccc(F)c3)n2)cc1 | 80.2 | 175% (inactive) | 111% (inactive) | 0.615 |  |  | -0.0075 (inactive) | -0.555 (inactive) | -0.299 (inactive) | -0.13 (inactive) | -0.344
